Of roughly 8,800 targets only a part is listed; those with a hit were picked by preference. About 0.5% of all pairs of compound and target were hits.
How the values were obtained:
Test in all cases: log2 fold change, soluble protein after heating vs DMSO (PISA); higher = thermal stabilisation; K562 lysate, 10 uM; active = over 0.2 and 3.5 SD of the protein, either way, in both replicates (recomputed)
lapatinib = compound: CS(=O)(=O)CCNCc1ccc(-c2ccc3ncnc(Nc4ccc(OCc5cccc(F)c5)c(Cl)c4)c3c2)o1 [lapatinib]
How it was run: (§1)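 The values are log-two fold changes in thermal stability compared with solvent controls and come from duplicates. They were obtained by TMTpro 16plex LC-MS/MS, with channel sums equalised, on the supernatant after 21,000xg for 90 min. That supernatant came from crude K562 extract at 1 mg/mL protein treated with 10 μM compound for 30 min, heated for 3 min across 48°C-58°C, pooled and brought to 0.5% NP-40 at 4°C.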

pictilisib = compound: CS(=O)(=O)N1CCN(Cc2cc3nc(-c4cccc5[nH]ncc45)nc(N4CCOCC4)c3s2)CC1 [pictilisib]
How it was run: as §1

crizotinib = compound: C[C@@H](Oc1cc(-c2cnn(C3CCNCC3)c2)cnc1N)c1c(Cl)ccc(F)c1Cl [crizotinib]
How it was run: as §1

[1] = compound: C[C@H](C1=CC=C(C=C1)C(=O)NC2=C3C=CNC3=NC=C2)N
How it was run: as §1

duvelisib = compound: C[C@H](Nc1ncnc2nc[nH]c12)c1cc2cccc(Cl)c2c(=O)n1-c1ccccc1 [duvelisib]
How it was run: as §1

gandotinib = compound: Cc1cc(Nc2cc(CN3CCOCC3)c3nc(C)c(Cc4ccc(Cl)cc4F)n3n2)n[nH]1 [gandotinib]
How it was run: as §1

tozasertib = compound: Cc1cc(Nc2cc(N3CCN(C)CC3)nc(Sc3ccc(NC(=O)C4CC4)cc3)n2)n[nH]1 [tozasertib]
How it was run: as §1

doramapimod = compound: Cc1ccc(-n2nc(C(C)(C)C)cc2NC(=O)Nc2ccc(OCCN3CCOCC3)c3ccccc23)cc1 [doramapimod]
How it was run: as §1

bafetinib = compound: Cc1ccc(NC(=O)c2ccc(CN3CC[C@H](N(C)C)C3)c(C(F)(F)F)c2)cc1Nc1nccc(-c2cncnc2)n1 [bafetinib]
How it was run: as §1

[2] = compound: Cc1cccc(CC(=O)N2CCc3c2ccc(-c2cn(C)c4ncnc(N)c24)c3F)n1
How it was run: as §1

Measured: log2 fold change

CDKN2AIP (UniProt Q9NXV6)
inactive: lapatinib -0.015 | pictilisib -0.036 | crizotinib 0.024 | [1] -0.04 | duvelisib 0.017 | gandotinib 0.08 | tozasertib -0.034 | doramapimod 0.043 | bafetinib 0.016 | [2] 0.026

BTAF1 (UniProt O14981)
inactive: lapatinib 0.015 | pictilisib -0.043 | crizotinib -0.041 | [1] -0.137 | duvelisib 0.011 | gandotinib -0.004 | tozasertib 0 | doramapimod 0.046 | bafetinib -0.056 | [2] 0.093

BCKDK (UniProt O14874)
inactive: lapatinib -0.056 | pictilisib -0.028 | crizotinib 0.096 | [1] -0.038 | duvelisib -0.008 | gandotinib -0.095 | tozasertib -0.039 | doramapimod -0.033 | bafetinib 0.012 | [2] -0.003

CD63 (UniProt P08962)
Sequence of UniProt P08962 (P08962 whole entry, looked up): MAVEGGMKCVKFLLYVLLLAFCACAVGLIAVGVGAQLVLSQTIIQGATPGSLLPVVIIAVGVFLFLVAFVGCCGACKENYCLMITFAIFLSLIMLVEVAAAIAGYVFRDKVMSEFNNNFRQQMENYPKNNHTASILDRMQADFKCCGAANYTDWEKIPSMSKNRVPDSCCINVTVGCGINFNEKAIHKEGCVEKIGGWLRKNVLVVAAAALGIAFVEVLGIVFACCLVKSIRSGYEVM
inactive: lapatinib 0.006 | pictilisib -0.256 | crizotinib 0.036 | duvelisib 0.025 | gandotinib 0.209 | tozasertib 0.013 | doramapimod 0.077 | bafetinib -0.08 | [2] 0.074
active: [1] -0.415

BSDC1 (UniProt Q9NW68)
active: gandotinib 0.312
inactive: lapatinib 0.088 | pictilisib -0.055 | crizotinib 0.012 | [1] -0.052 | duvelisib 0.016 | tozasertib -0.005 | doramapimod 0.098 | bafetinib -0.012 | [2] 0.019

CBX1 (UniProt P83916)
inactive: lapatinib 0.052 | pictilisib -0.006 | crizotinib 0.023 | duvelisib 0.03 | gandotinib -0.143 | tozasertib -0.05 | doramapimod -0.034 | bafetinib 0.025 | [2] -0.138
active: [1] 0.279

C5orf51 (UniProt A6NDU8)
inactive: lapatinib 0.018 | pictilisib -0.003 | crizotinib -0.024 | [1] 0.039 | duvelisib -0.023 | gandotinib -0.143 | tozasertib -0.037 | doramapimod -0.027 | bafetinib -0.031 | [2] -0.037

CCNC (UniProt P24863)
inactive: lapatinib -0.108 | pictilisib 0.036 | crizotinib -0.037 | [1] 0.075 | duvelisib 0.009 | gandotinib -0.104 | tozasertib -0.025 | bafetinib -0.123 | [2] 0.015
active: doramapimod 0.332

CCDC47 (UniProt Q96A33)
inactive: lapatinib -0.05 | pictilisib 0.005 | crizotinib -0.016 | [1] -0.012 | duvelisib -0.03 | gandotinib -0.145 | tozasertib -0.009 | doramapimod -0.018 | bafetinib -0.031 | [2] 0.049

CENPQ (UniProt Q7L2Z9)
inactive: lapatinib 0.101 | pictilisib 0.015 | crizotinib -0.028 | [1] -0.226 | duvelisib -0.027 | gandotinib 0.071 | tozasertib -0.196 | doramapimod 0.001 | bafetinib 0.017 | [2] -0.013

CDK5 (UniProt Q00535)
inactive: lapatinib -0.094 | pictilisib 0.095 | crizotinib -0.031 | [1] -0.024 | duvelisib 0.03 | gandotinib 0.451 | tozasertib 0.014 | doramapimod 0.423 | bafetinib -0.008 | [2] -0.023

CDK1 (UniProt P06493)
Sequence of UniProt P06493 (P06493 whole entry, looked up): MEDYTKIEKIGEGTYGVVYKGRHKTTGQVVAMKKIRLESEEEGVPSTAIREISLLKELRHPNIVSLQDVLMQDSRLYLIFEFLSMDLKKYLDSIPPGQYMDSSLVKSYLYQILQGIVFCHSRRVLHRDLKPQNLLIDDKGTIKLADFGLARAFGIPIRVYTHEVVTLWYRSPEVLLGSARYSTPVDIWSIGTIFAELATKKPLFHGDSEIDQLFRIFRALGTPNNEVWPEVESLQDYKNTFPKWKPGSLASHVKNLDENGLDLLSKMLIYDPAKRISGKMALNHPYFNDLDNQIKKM
inactive: lapatinib -0.012 | pictilisib -0.021 | crizotinib -0.041 | [1] -0.018 | duvelisib 0.031 | gandotinib -0.224 | tozasertib 0.001 | doramapimod 0.019 | bafetinib -0.016 | [2] -0.022

CFDP1 (UniProt Q9UEE9)
inactive: lapatinib -0.018 | pictilisib 0.008 | crizotinib -0.052 | duvelisib 0.006 | gandotinib 0.066 | tozasertib -0.032 | doramapimod 0.041 | bafetinib 0.07 | [2] 0.091
active: [1] -0.288

CAD (UniProt P27708)
inactive: lapatinib -0.023 | pictilisib -0.02 | crizotinib -0.038 | [1] -0.024 | duvelisib -0.011 | gandotinib -0.019 | tozasertib 0 | doramapimod 0.02 | bafetinib -0.052 | [2] 0.07

CDK13 (UniProt Q14004)
Sequence of UniProt Q14004 (Q14004 whole entry, looked up): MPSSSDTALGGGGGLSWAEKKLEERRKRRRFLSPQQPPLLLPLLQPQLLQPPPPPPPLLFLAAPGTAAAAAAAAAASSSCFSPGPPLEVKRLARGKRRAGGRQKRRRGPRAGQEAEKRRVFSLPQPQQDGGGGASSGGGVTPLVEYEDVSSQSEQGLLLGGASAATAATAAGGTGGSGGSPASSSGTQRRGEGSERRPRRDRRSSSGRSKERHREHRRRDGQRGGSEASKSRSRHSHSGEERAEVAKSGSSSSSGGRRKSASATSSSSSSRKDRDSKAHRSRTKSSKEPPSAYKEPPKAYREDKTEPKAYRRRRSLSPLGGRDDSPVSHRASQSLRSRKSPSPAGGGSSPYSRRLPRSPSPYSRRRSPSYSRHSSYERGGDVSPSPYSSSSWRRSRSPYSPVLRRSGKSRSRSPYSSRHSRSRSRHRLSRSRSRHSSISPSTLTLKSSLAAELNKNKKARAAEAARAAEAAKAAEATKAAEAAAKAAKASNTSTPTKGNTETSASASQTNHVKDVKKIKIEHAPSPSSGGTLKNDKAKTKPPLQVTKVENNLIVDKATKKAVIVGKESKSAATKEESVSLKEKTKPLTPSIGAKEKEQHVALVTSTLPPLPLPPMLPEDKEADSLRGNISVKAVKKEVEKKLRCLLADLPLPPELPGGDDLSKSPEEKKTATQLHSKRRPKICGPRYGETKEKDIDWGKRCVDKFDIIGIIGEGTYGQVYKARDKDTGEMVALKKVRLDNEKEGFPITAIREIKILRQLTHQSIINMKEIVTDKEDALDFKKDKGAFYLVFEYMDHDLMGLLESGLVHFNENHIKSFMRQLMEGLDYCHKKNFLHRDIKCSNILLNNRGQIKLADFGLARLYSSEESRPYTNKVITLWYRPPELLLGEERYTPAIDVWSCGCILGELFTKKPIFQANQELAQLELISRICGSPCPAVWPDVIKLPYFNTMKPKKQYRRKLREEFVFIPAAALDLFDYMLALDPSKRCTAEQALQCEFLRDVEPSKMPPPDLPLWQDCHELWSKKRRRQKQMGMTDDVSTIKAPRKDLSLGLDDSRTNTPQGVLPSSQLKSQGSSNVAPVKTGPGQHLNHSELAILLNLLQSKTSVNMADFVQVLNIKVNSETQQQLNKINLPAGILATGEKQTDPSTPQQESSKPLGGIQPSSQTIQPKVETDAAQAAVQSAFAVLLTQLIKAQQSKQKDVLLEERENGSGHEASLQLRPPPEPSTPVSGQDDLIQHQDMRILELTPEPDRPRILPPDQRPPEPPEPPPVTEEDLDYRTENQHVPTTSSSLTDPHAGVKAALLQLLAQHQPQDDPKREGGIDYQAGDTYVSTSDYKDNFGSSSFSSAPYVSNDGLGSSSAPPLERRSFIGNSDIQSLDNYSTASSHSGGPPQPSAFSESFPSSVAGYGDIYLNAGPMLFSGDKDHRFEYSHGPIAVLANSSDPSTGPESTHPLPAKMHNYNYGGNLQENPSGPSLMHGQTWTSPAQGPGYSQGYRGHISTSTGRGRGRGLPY
inactive: lapatinib -0.077 | pictilisib 0.108 | crizotinib 0.08 | [1] 0.025 | duvelisib -0.006 | gandotinib -0.1 | tozasertib 0.027 | doramapimod 0.002 | bafetinib 0.101 | [2] -0.046

BCAR1 isoform 6 (UniProt P56945)
Sequence of UniProt P56945 (P56945 whole entry, looked up): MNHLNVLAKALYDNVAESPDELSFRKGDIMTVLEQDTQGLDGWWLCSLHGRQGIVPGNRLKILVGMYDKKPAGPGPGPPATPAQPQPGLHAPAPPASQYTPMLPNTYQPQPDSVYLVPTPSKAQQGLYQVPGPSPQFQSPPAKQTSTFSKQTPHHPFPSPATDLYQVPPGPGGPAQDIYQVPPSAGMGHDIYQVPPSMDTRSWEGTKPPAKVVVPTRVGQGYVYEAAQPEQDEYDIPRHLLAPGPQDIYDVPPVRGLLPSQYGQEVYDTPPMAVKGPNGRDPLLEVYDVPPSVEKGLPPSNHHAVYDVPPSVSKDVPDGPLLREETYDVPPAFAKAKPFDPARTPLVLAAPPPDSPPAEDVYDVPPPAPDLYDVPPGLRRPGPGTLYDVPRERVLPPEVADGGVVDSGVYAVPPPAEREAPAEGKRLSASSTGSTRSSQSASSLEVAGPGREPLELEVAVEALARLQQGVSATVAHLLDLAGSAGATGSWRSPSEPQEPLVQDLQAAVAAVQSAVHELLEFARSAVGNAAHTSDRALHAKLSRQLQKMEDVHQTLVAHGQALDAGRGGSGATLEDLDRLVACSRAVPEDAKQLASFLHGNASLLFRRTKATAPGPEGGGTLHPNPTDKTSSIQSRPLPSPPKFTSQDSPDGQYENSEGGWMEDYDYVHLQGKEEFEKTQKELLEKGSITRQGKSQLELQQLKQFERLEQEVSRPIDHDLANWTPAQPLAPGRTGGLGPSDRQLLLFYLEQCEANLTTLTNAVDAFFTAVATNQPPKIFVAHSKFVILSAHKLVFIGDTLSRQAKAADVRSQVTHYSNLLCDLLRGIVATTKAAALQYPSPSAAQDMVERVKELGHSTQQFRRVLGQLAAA
inactive: lapatinib -0.044 | pictilisib 0.003 | crizotinib 0.003 | [1] 0.071 | duvelisib 0.008 | gandotinib -0.113 | tozasertib 0.01 | doramapimod -0.039 | bafetinib -0.073 | [2] -0.104

CDC123 (UniProt O75794)
active: gandotinib 0.335
inactive: lapatinib 0.016 | pictilisib -0.011 | crizotinib -0.012 | [1] 0.032 | duvelisib 0.02 | tozasertib -0.022 | doramapimod -0.032 | bafetinib -0.049 | [2] -0.048

C18orf25 (UniProt Q96B23)
inactive: lapatinib 0.017 | pictilisib -0.003 | crizotinib -0.049 | [1] 0.022 | duvelisib -0.046 | gandotinib 0.019 | tozasertib -0.029 | doramapimod 0.019 | bafetinib -0.023 | [2] -0.098

ATG13 isoform 2 (UniProt O75143)
active: [1] -0.271
inactive: lapatinib 0.018 | pictilisib 0.014 | crizotinib -0.022 | duvelisib 0.016 | gandotinib 0.172 | tozasertib 0.05 | doramapimod 0.049 | bafetinib -0.123 | [2] 0.137

CEPT1 (UniProt Q9Y6K0)
active: [2] 0.223
inactive: lapatinib -0.121 | pictilisib -0.08 | crizotinib -0.122 | [1] -0.106 | duvelisib -0.019 | gandotinib -0.058 | tozasertib 0.025 | doramapimod -0.07 | bafetinib -0.124

AUH (UniProt Q13825)
active: tozasertib 0.455
inactive: lapatinib 0.165 | pictilisib -0.131 | crizotinib 0.012 | [1] 0.144 | duvelisib 0.135 | gandotinib -0.117 | doramapimod 0.023 | bafetinib -0.003 | [2] -0.345

BCKDHB (UniProt P21953)
inactive: lapatinib 0.005 | pictilisib -0.043 | crizotinib -0.055 | [1] 0.083 | duvelisib 0.026 | gandotinib 0.015 | tozasertib 0.09 | doramapimod 0.064 | bafetinib -0.052 | [2] -0.017

ATM (UniProt Q13315)
inactive: lapatinib -0.018 | pictilisib -0.055 | crizotinib -0.045 | [1] -0.112 | duvelisib -0.035 | gandotinib 0.014 | tozasertib -0.04 | doramapimod 0.051 | bafetinib -0.01 | [2] 0.08

CCDC186 (UniProt Q7Z3E2)
active: [1] 0.295
inactive: lapatinib -0.056 | pictilisib -0.004 | crizotinib 0.006 | duvelisib 0.022 | gandotinib -0.061 | tozasertib 0 | doramapimod -0.01 | bafetinib -0.047 | [2] -0.064

ATP6V1B1 (UniProt P15313)
inactive: lapatinib -0.028 | pictilisib -0.028 | crizotinib -0.035 | [1] -0.232 | duvelisib -0.001 | gandotinib 0.099 | tozasertib 0 | doramapimod 0.042 | bafetinib -0.044 | [2] 0.129

BCR (UniProt P11274)
inactive: lapatinib -0.02 | pictilisib -0.032 | crizotinib 0.034 | [1] -0.064 | duvelisib -0.049 | gandotinib -0.013 | tozasertib 0.031 | doramapimod -0.047 | bafetinib 0.019 | [2] 0.1

CHD5 (UniProt Q8TDI0)
Sequence of UniProt Q8TDI0 (Q8TDI0 whole entry, looked up): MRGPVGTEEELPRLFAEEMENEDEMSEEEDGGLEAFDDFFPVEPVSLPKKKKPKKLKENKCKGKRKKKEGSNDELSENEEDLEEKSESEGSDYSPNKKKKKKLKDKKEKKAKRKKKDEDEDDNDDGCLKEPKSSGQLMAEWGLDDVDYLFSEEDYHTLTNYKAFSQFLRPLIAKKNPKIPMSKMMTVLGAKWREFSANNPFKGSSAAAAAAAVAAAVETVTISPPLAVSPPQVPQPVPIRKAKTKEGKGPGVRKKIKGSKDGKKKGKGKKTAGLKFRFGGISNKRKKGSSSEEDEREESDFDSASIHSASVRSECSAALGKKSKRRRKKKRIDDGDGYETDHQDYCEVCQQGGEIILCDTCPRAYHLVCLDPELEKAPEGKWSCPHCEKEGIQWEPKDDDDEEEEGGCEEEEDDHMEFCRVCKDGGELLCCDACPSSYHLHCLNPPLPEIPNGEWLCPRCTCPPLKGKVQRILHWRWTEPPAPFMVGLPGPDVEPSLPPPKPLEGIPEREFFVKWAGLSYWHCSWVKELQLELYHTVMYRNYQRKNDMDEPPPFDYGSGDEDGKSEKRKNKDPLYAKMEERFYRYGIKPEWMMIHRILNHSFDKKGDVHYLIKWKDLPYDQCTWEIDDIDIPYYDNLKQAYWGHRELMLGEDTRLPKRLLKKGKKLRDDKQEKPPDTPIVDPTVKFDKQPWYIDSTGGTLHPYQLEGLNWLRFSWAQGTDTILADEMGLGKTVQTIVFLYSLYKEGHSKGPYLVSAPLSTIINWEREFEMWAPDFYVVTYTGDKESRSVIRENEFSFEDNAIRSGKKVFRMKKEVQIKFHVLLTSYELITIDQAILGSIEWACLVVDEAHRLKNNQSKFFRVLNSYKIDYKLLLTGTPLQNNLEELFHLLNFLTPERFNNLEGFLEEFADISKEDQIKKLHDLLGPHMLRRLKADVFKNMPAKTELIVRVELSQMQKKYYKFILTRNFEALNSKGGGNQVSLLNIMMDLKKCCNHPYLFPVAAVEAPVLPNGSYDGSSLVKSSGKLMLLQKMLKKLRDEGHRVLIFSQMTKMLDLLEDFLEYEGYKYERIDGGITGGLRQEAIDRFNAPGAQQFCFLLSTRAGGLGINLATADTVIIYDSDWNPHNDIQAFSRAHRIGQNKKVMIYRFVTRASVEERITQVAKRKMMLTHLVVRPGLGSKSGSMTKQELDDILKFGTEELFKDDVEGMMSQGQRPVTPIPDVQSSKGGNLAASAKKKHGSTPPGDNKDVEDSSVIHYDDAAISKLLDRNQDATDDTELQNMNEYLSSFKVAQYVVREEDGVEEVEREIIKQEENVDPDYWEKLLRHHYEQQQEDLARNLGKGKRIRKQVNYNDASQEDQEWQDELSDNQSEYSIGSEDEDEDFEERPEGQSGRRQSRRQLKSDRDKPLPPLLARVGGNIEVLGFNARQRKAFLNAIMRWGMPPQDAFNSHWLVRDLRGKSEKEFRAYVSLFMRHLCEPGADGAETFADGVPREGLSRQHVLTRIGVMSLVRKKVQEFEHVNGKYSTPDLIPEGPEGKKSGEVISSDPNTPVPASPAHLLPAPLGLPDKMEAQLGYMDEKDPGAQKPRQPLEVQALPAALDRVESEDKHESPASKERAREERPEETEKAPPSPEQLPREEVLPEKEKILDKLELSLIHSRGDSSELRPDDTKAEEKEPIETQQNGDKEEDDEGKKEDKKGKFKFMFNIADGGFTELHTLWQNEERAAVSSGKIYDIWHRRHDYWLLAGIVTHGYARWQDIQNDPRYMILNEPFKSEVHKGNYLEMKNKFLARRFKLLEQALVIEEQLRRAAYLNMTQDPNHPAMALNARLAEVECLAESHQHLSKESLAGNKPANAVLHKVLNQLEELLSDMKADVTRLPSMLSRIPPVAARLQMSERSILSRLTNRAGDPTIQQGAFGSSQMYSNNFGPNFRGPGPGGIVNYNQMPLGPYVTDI
inactive: lapatinib 0.028 | pictilisib 0.007 | crizotinib -0.03 | [1] 0 | duvelisib -0.056 | gandotinib 0.001 | tozasertib -0.074 | doramapimod 0.034 | bafetinib -0.042 | [2] -0.002

CDC40 (UniProt O60508)
inactive: lapatinib -0.028 | pictilisib 0.039 | crizotinib -0.053 | [1] -0.027 | duvelisib 0 | gandotinib 0.002 | tozasertib -0.038 | doramapimod -0.005 | bafetinib -0.033 | [2] 0.006

BNIP3 (UniProt Q12983)
inactive: lapatinib -0.031 | pictilisib 0.049 | crizotinib -0.054 | duvelisib -0.166 | gandotinib 0.107 | tozasertib -0.046 | doramapimod -0.016 | bafetinib 0.023 | [2] 0.14
active: [1] -0.371

CCDC25 (UniProt Q86WR0)
Sequence of UniProt Q86WR0 (Q86WR0 whole entry, looked up): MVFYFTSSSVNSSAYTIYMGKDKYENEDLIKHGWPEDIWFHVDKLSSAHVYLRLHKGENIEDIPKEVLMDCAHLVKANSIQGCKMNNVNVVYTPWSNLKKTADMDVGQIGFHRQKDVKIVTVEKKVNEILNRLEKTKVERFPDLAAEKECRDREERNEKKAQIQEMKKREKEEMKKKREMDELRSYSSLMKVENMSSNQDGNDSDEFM
inactive: lapatinib -0.028 | pictilisib -0.001 | crizotinib -0.015 | duvelisib 0.011 | gandotinib -0.062 | tozasertib -0.021 | doramapimod 0.065 | bafetinib 0.008 | [2] -0.095
active: [1] 0.487

Reference: the supplement of paper PMC10849652
